Reference: PubChem BioAssay (NCATS)
Records with an inconclusive call do not appear. Entries that show only a call come without a potency. Activity calls are given as the source filed them. Calls follow the shape of the dose curve; as a rule, active = well fitted cell-killing curve with a large enough effect; inconclusive = small, poorly fitted or top-dose-only effect, or effect the other way; inactive = no such curve, though single readings can be large or run the other way.

Test: qHTS assay to identify small molecule inhibitors of chordoma cells - UCH-1 (AID 1259355); also: nearly all actives have a fitted effect of over 55% in size
Settings: UCH-1 chordoma viability, CellTiter-Glo, 48 h, combination, with auranofin plus four topoisomerase inhibitors; series mostly up to 46.1 µM
Text: NIH Chemical Genomics Center [NCGC]
Chordoma is a rare and slow growing tumor that can occur anywhere along the spine, from the base of the skull to the tailbone. Current treatment options for chordoma is surgery and radiation therapy for those who are not candidates for surgery. But chordomas tend to return in the same location or surrounding areas of the original tumor after surgery and/or radiation. Chemotherapy can slow down the progression of the tumor. As chordoma is slow growing, the general cytotoxic agents that kill fast growing cells are ineffective, and some patients have been reported to respond to molecularly targeted drugs.
NCATS Pharmaceutical Collection (NPC) containing approximately 3000 clinically approved and investigational drugs were used to screen at 15 concentrations in a chordoma cell lines, UCH-1, to identify small molecule compounds that can inhibit chordoma cell growth.
NCGC Assay Protocol Summary:
Human chordoma cell line UCH-1 was dispensed at 800 per well in 4uL of culture medium into white solid bottom 1536-well plates (Corning Life Sciences, Corning, NY) using a Multidrop Combi (Thermo Scientific, Waltham, MA) dispenser. The assay plates were incubated at 37 C and 5% CO2 for an overnight, and then 23nL of compounds dissolved in DMSO and positive control were transferred using a Pintool station (Wako, San Diego, CA). Compound treatment was followed by the addition of 1uL of the combination compounds (1uM Auranofin, 500nM each of Camptothecin, Doxorubicin, Rubitecan, and Topotecan) and assay medium to each well of the assay plates using Flying Reagent Dispenser (FRD, Aurora Discovery, San Diego, CA). The assay plates were incubated at 37 C and 5% CO2 for 48hr. Then 5uL of CellTiter-Glo reagent (Promega Corporation, Madison, WI) was added to each well of the assay plates using FRD. After 30min incubation at room temperature, the luminescence signal was quantified using a ViewLux plate reader (PerkinElmer, Shelton, CT).
For CCCCNc1cc(C(=O)O)cc(S(N)(=O)=O)c1Oc1ccccc1, the Potency was “inactive”.
For O=C1CCC(N2C(=O)c3ccccc3C2=O)C(=O)N1 (stereo not given), the Potency was “inactive”.
In the case of CC(=O)Oc1ccccc1C(=O)O, the Potency is reported as “inactive”.
In the case of Cc1ccc(N(CC2=NCCN2)c2cccc(O)c2)cc1, the Potency is reported as “inactive”.
With CCn1cc(C(=O)O)c(=O)c2cc(F)c(N3CCNC(C)C3)c(F)c21 (stereo not given) the Potency was “inactive”.
With c1ccc([C@H]2CN3CCSC3=N2)cc1 the Potency was “inactive”.
In the case of Cc1oncc1C(=O)Nc1ccc(C(F)(F)F)cc1, the Potency is reported as “inactive”.
With CCCc1nc2c(C)cc(-c3nc4ccccc4n3C)cc2n1Cc1ccc(-c2ccccc2C(=O)O)cc1 the Potency was “inactive”.
With NC(N)=NC(=O)c1nc(Cl)c(N)nc1N the Potency was “inactive”.
In the case of C1COC(NC(C2CC2)C2CC2)=N1, the Potency is reported as “inactive”.
With CCOC(=O)C1=C[C@]2(CC)CCCN3CCc4c(n1c1ccccc41)[C@@H]32 the Potency was “inactive”.
With O=C1CCc2cc(OCCCCc3nnnn3C3CCCCC3)ccc2N1 the Potency was “inactive”.
In the case of NS(=O)(=O)c1cc2c(cc1Cl)NC=NS2(=O)=O, the Potency is reported as “inactive”.
With Nc1nc2[nH]cc(CCc3ccc(C(=O)N[C@@H](CCC(=O)O)C(=O)O)cc3)c2c(=O)[nH]1 the Potency was “inactive”.
In the case of COc1ccc2nc(S(=O)Cc3ncc(C)c(OC)c3C)[nH]c2c1 (stereo not given), the Potency is reported as “inactive”.
With Nc1nc2ccc(OC(F)(F)F)cc2s1 the Potency was “inactive”.
With Cc1[nH]c(=O)c(C#N)cc1-c1ccc2nccn2c1 the Potency was “inactive”.
With CCC(C)(C)C(=O)O[C@H]1C[C@@H](C)C=C2C=C[C@H](C)[C@H](CC[C@@H]3C[C@@H](O)CC(=O)O3)[C@H]21 the Potency was “inactive”.
In the case of CN1CCN(CCCN2c3ccccc3Sc3ccc(C(F)(F)F)cc32)CC1, the Potency is reported as “inactive”.
For Cc1cn[nH]c1, the Potency was “inactive”.
In the case of NNCCc1ccccc1, the Potency is reported as “inactive”.
For CC(C)NCC(O)COc1ccc(COCCOC(C)C)cc1 (stereo not given), the Potency was “inactive”.
With Cc1c(C)c2c(c(C)c1O)CCC(C)(COc1ccc(CC3SC(=O)NC3=O)cc1)O2 (stereo not given) the Potency was “inactive”.
In the case of Oc1ccc(C2CNCCc3c2cc(O)c(O)c3Cl)cc1 (stereo not given), the Potency is reported as “inactive”.
For OC(CCN1CCCCC1)(c1ccccc1)C1CC2C=CC1C2 (stereo not given), the Potency was “inactive”.
In the case of CCN(CC)CCCC(C)Nc1ccnc2cc(Cl)ccc12 (stereo not given), the Potency is reported as “inactive”.
In the case of CCc1ccc(CCOc2ccc(CC3SC(=O)NC3=O)cc2)nc1 (stereo not given), the Potency is reported as “inactive”.
With Nc1ccc(S(=O)(=O)Nc2ccnn2-c2ccccc2)cc1 the Potency was “inactive”.
In the case of Cn1cnc([N+](=O)[O-])c1Sc1ncnc2nc[nH]c12, the Potency is reported as “inactive”.
For CC(C)(C)NCC(O)c1ccc(O)c(CO)c1 (stereo not given), the Potency was “inactive”.
In the case of CC(c1cc2ccccc2s1)N(O)C(N)=O (stereo not given), the Potency is reported as “inactive”.
In the case of O=C(O)COCCN1CCN(C(c2ccccc2)c2ccc(Cl)cc2)CC1 (stereo not given), the Potency is reported as “inactive”.
For O=c1n(CCCN2CCN(c3cccc(Cl)c3)CC2)nc2ccccn12, the Potency was “inactive”.
For O=NN(CCCl)C(=O)NCCCl, the Potency was “inactive”.
With N=c1nc(N2CCCCC2)cc(N)n1O the Potency was “inactive”.
With NC[C@H](O)c1ccc(O)c(O)c1 the Potency was “inactive”.
For NCCCC(N)(C(=O)O)C(F)F (stereo not given), the Potency was “inactive”.
In the case of Cc1[nH]c(=O)c(C#N)cc1-c1ccncc1, the Potency is reported as “inactive”.
In the case of Nc1nc2c(ncn2COCCO)c(=O)[nH]1, the Potency is reported as “inactive”.
For NCCc1ccc(O)c(O)c1, the Potency was “inactive”.
